From PubChem BioAssay
A number with no mark means an inactive call. For some of these results: Results with a measured potency or affinity are listed apart. Active and inactive are the calls of the source. Unless noted, no rule for the calls is given here.

Tests used:
[1] = antimalarial activity against Dd2 strain (AID 2302;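 active = growth inhibition above 50% at the single 2 µM test dose, taken to imply half-maximal potency below 2 µM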;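 also: 0% = DMSO untreated growth and 100% = chloroquine plus artemisinin killed control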); conditions: P. falciparum Dd2 in RBCs, LDH growth readout, 72 h; at 2 µM; stronger effect = higher value
[2] = human hepatoma cell viability loss – ATP luminescence, cytotoxicity control for P. falciparum antimalarial project, primary screen (AID 2303;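 active = inhibition above 50%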;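 also: 0% = DMSO wells and 100% = digitonin-killed cells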); conditions: HepG2 viability, 24-48 h, at 10 µM, stronger effect = higher value
[3] = biological target: L-lactate dehydrogenase (Plasmodium falciparum (isolate CDC / Honduras)) (UniProt Q27743); test: PfLDH activity inhibition – cell lysate, 3D7 strain, counter-screen for P. falciparum growth inhibition project (AID 2304);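 also: 0% = vehicle and 100% = reference inhibitor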; conditions: P. falciparum 3D7 crude extract, LDH APAD/NBT absorbance; at 2 µM; stronger effect = higher value
Sequence of L-lactate dehydrogenase (Plasmodium falciparum (isolate CDC / Honduras)) (Q27743 whole entry, looked up): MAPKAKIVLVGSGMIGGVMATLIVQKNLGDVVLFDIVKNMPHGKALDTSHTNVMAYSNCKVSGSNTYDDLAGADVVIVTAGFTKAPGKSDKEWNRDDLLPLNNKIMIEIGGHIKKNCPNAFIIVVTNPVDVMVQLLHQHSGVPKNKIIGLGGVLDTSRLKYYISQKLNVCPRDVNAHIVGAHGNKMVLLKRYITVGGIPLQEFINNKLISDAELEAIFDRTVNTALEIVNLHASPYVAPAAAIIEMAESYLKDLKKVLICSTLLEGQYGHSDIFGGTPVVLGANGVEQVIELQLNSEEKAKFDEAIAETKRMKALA

[4] = inhibition of 3D7 malaria parasite growth – strain 3D7 (AID 2306);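 also: 0% = DMSO wells and 100% = chloroquine plus artemisinin control wells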; conditions: P. falciparum 3D7 erythrocytic growth, LDH absorbance, 72 h; at 2 µM; stronger effect = higher value
[5] = biological target: Calcium-dependent protein kinase 1 (Plasmodium falciparum (isolate 3D7)) (UniProt P62344); test: PfCDPK1 kinase inhibitors, biochemical, TCAMS library (AID 1159585; cut-off not given, nearly all actives have IC50 up to about 0.98 µM;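 also: inhibitors leave more ATP so luminescence rises with inhibition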); conditions: recombinant PfCDPK1, Kinase-Glo ATP depletion luminescence
Sequence of Calcium-dependent protein kinase 1 (Plasmodium falciparum (isolate 3D7)) (P62344 whole entry, looked up): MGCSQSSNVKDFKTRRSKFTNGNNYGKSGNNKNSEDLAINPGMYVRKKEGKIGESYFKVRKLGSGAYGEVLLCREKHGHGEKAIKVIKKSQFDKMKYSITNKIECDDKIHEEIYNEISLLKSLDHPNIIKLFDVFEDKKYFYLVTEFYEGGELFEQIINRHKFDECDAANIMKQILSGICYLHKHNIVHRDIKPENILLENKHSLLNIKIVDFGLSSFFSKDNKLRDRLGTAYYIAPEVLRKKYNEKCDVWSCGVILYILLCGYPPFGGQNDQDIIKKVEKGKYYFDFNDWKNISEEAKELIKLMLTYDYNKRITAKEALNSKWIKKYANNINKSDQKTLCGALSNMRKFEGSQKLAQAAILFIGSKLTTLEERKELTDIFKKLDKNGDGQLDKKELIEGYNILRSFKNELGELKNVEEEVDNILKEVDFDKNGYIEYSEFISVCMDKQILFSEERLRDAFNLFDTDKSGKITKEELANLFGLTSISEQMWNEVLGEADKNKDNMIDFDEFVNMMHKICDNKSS

[6] = biological target: Plasmodium falciparum protein kinase 6 (PK6, PF3D7_1337100) (UniProt Q8IDW1); test: PfPK6 kinase inhibitors, biochemical, TCAMS library (AID 1159586); conditions: recombinant PfPK6, Kinase-Glo ATP depletion luminescence
Sequence of Plasmodium falciparum protein kinase 6 (PK6, PF3D7_1337100) (Q8IDW1 1-305): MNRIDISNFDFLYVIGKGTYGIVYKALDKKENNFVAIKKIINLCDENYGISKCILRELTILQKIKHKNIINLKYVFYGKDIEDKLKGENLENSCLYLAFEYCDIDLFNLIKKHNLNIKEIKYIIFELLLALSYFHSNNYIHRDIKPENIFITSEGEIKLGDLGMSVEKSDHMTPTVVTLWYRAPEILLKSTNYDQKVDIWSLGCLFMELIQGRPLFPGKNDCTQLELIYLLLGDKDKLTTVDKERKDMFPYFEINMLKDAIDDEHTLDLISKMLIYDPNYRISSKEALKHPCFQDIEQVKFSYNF

[7] = biological target: Protein kinase 7 (PK7), Plasmodium falciparum 3D7 (PF3D7_0213400) (UniProt Q7YTF7); test: inhibition of Plasmodium PK7 catalytic activity – biochemical, TCAMS antimalarial set, Kinase-Glo luminescence (AID 1159587); conditions: recombinant PfPK7, Kinase-Glo ATP depletion luminescence
Sequence of Protein kinase 7 (PK7), Plasmodium falciparum 3D7 (PF3D7_0213400) (Q7YTF7 1-343): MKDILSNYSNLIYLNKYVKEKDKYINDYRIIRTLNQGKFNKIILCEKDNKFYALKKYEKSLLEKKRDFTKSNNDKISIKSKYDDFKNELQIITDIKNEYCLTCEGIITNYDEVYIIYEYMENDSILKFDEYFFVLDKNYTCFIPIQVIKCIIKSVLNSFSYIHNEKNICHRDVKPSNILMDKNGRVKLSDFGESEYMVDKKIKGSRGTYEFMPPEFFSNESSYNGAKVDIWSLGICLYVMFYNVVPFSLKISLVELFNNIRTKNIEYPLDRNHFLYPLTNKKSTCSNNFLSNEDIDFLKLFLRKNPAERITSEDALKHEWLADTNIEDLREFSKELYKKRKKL

[8] = biological target: Calcium-dependent protein kinase 4 (Plasmodium falciparum (isolate 3D7)) (UniProt Q8IBS5); test: PfCDPK4 kinase inhibitors, biochemical, TCAMS library (AID 1159588; cut-off not given, nearly all actives have IC50 up to about 0.91 µM); conditions: recombinant PfCDPK4, Kinase-Glo ATP depletion luminescence
Sequence of Calcium-dependent protein kinase 4 (Plasmodium falciparum (isolate 3D7)) (Q8IBS5 whole entry, looked up): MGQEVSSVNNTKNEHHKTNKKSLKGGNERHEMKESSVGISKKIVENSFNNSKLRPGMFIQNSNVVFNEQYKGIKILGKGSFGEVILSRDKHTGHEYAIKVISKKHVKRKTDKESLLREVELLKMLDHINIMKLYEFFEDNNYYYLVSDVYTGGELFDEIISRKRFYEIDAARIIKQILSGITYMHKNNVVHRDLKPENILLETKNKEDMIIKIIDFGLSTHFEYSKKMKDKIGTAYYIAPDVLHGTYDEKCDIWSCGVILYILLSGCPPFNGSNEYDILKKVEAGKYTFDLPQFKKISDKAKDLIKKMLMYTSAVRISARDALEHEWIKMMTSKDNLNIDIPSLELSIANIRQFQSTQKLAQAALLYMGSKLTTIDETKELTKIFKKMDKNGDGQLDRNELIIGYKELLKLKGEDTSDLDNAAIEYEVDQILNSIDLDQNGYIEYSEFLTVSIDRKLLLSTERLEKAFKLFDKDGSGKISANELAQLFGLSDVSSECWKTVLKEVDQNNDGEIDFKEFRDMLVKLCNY

Row | Compound | growth inhibition [1] | inhibition [2] | inhibition [3] [%] | growth inhibition [4] | outcome [5] | outcome [6] | outcome [7] | outcome [8]
1 | COc1ccc(Nc2nccc(N3CCC(NS(=O)(=O)c4ccc(NC(C)=O)cc4)C3)n2)cc1 (stereo not drawn) | 16% | 3% | -2 | 100% (active) | inactive | inactive | inactive | inactive
2 | O=C(NCC1CCC(C(=O)NC2CCCc3ccccc32)CC1)c1ccc(O)c(-c2ccc(Cl)c(Cl)c2)c1 (stereo not drawn) | 86% (active) | -5% | -4 | 93% (active) | inactive | inactive | inactive | inactive
3 | CC1(C)N=C(N)N=C(N)N1OCCCOc1c(Cl)cc(Cl)cc1Cl | 97% (active) | 65% (active) | -2 | 94% (active) | inactive | inactive | inactive | inactive
4 | CC(C)N1CCN(c2ccc(OCCCN3CCN(c4cccc(Cl)c4Cl)CC3)c(C(F)(F)F)c2)CC1 | 37% | 79% (active) | 0 | 94% (active) | inactive | inactive | inactive | inactive
5 | CNC(=O)NC1CCN(Cc2c(-c3cccs3)nc3ccccc3c2C(=O)N[C@@H](C)C2CCCCC2)CC1 | 97% (active) | 5% | 1 | 99% (active) | inactive | inactive | inactive | inactive
6 | COc1ccc(-c2ccnc(-c3cccc(-c4ccccn4)n3)c2)cc1 | 84% (active) | 44% | -1 | 97% (active) | inactive | inactive | inactive | inactive
7 | CCc1cn2c3c(cc(C(=O)N[C@@H](Cc4cccc(F)c4)[C@H](O)CNC4CCOCC4)cc13)N(C)S(=O)(=O)CC2 | 97% (active) | -2% | -2 | 97% (active) | inactive | inactive | inactive | inactive
8 | Cc1ccc(CN2CCCCC(NC(=O)c3cc4ccccc4s3)C2)cc1 (stereo not drawn) | 8% | 9% | -1 | 94% (active) | inactive | inactive | inactive | inactive
9 | COc1ccc(CCNCC(O)c2cccc(Br)c2)c(Cl)c1OC (stereo not drawn) | 70% (active) | 18% | 0 | 87% (active) | inactive | inactive | inactive | inactive
10 | COc1c(C2CCN(CCCCNC(=O)c3ccc(C)c(-c4ccc(C(F)(F)F)cc4)c3)CC2)ccc2c1CCCC2 | 79% (active) | 76% (active) | -5 | 86% (active) | inactive | inactive | inactive | inactive
11 | Cc1ccccc1Nc1cc(Nc2ccccc2C)c2ccccc2n1 | 93% (active) | 28% | -1 | 96% (active) | inactive | inactive | inactive | inactive
12 | CCn1c(-c2nonc2N)nc2c(-c3cccc(NC(=O)Nc4cccc(OC)c4)c3)ncc(OCCCN)c21 | 69% (active) | 1% | 4 | 92% (active) | inactive | inactive | inactive | inactive
13 | Cc1c(-c2ccccc2)ccc2[nH]cc(CC#N)c12 | 85% (active) | 2% | -2 | 95% (active) | inactive | inactive | inactive | inactive
14 | CCCCCN1CCC(NS(=O)(=O)c2cccc(C(=O)Nc3ccc(Cl)cc3)c2)CC1 | 29% | 24% | -3 | 88% (active) | inactive | inactive | inactive | inactive
15 | COc1ccc(NC(=O)Nc2cccc(-c3ccc(-c4nc5ccc(C(F)(F)F)cc5[nH]4)cc3)c2)cc1 | 29% | 46% | 6 | 101% (active) | inactive | inactive | inactive | inactive
16 | CN1CC[C@@H](Oc2cc(Nc3nc(-c4ccc(C#N)cc4)cs3)ccc2Cl)C1 | 24% | 12% | -1 | 99% (active) | inactive | inactive | inactive | inactive
17 | Cc1[nH]c(C)c(-c2cc3ccccc3o2)c(=O)c1Cl | 13% | 1% | -2 | 92% (active) | inactive | inactive | inactive | inactive
18 | CC(C)(C)c1cc([N+](=O)[O-])cc(C(=O)Nc2ccccc2C(F)(F)F)c1O | 99% (active) | 74% (active) | 5 | 96% (active) | inactive | inactive | inactive | inactive
19 | O=C(NC1CCN(c2ccnc3ccccc23)C1)c1cccc(C(F)(F)F)c1 (stereo not drawn) | 86% (active) | 28% | 6 | 94% (active) | inactive | inactive | inactive | inactive
20 | NS(=O)(=O)c1ccccc1Nc1nc(Nc2ccc(N3CCOCC3)cc2)nc2c1CCC2 | 99% (active) | 21% | -1 | 96% (active) | inactive | inactive | inactive | inactive
21 | CCNc1cc(C(=O)N[C@@H](Cc2ccccc2)[C@H](O)CNC2CCCC2)cc(N2CCCC2=O)c1 | 98% (active) | 8% | 2 | 98% (active) | inactive | inactive | inactive | inactive

Row | Compound | growth inhibition [1] | inhibition [2] | inhibition [3] [%] | growth inhibition [4] | outcome [5] | outcome [6] | outcome [7] | outcome [8]
22 | Cc1cc(-c2nc3ccc(C(=N)N)cc3[nH]2)c(C)cc1-c1nc2ccc(C(=N)N)cc2[nH]1 | 97% (active) | 0% | -1 | 96% (active) | inactive | inactive | inactive | inactive
23 | CCc1cn(CCc2ccccc2)c2ccc(C(=O)N[C@@H](Cc3ccccc3)[C@H](O)CNC(C)(C)CCCC(C)C)cc12 | 99% (active) | 66% (active) | 5 | 98% (active) | inactive | inactive | inactive | inactive
24 | CCCCCCCN1CC[C@@H](CCCc2ccnc3ccc(OCC4CCCNC4)cc23)[C@@H](CC)C1 (stereo partly drawn) | 100% (active) | 99% (active) | -1 | 98% (active) | inactive | inactive | inactive | inactive
25 | CN1CCCC(CN2CCN(Cc3cccc(-c4ccc(-c5nc6ccccc6[nH]5)s4)c3)CC2)C1 (stereo not drawn) | 99% (active) | 52% (active) | -6 | 99% (active) | inactive | inactive | inactive | inactive
26 | COC(=O)c1ccc(-c2ccc(C(=O)NCC3CCN(c4nc(N)c5cc(OC)c(OC)cc5n4)CC3)cc2)cc1 | 100% (active) | 53% (active) | -4 | 98% (active) | inactive | inactive | inactive | inactive
27 | O=c1cc(NCCCNCc2cc3ccccc3s2)[nH]c2ccccc12 | -3% | 3% | -1 | 89% (active) | inactive | inactive | inactive | inactive
28 | COc1cccc(CN2CCCN(Cc3cccc(NC(=O)c4cc5ccccc5s4)c3)CC2)c1 | 16% | 17% | -9 | 89% (active) | inactive | inactive | inactive | inactive
29 | O=C(c1ccc2ccccc2n1)N1CCCc2cc(Br)ccc21 | 74% (active) | 19% | -3 | 97% (active) | inactive | inactive | inactive | inactive
30 | Cc1cc(N[C@@H](Cc2ccccc2)C(=O)NCc2cccc(F)c2)nc(NCCOc2ccccc2)n1 | 7% | 0% | -3 | 97% (active) | inactive | inactive | inactive | inactive
31 | O=C(NCCCN1CCC(N2CCCCC2)CC1)C1=Cc2cc(Br)ccc2OC1 | 19% | 26% | -1 | 100% (active) | inactive | inactive | inactive | inactive
32 | OCCOCCNCc1cccc(C#Cc2cc3ncnc(Nc4ccc(OCc5cccc(F)c5)c(Cl)c4)c3s2)n1 | 46% | 35% | 0 | 96% (active) | inactive | inactive | inactive | inactive
33 | Nc1cc(-c2cc3c(OCc4ccccc4)cccc3[nH]2)ccn1 | 15% | 23% | 4 | 85% (active) | inactive | inactive | inactive | inactive
34 | CS(=O)(=O)Nc1ccc2[nH]cc(C3CCN(CC(O)C4CCN(C(=O)/C=C/c5ccc(Cl)c(Cl)c5)CC4)CC3)c2c1 (stereo not drawn) | -10% | 28% | -3 | 101% (active) | inactive | inactive | inactive | inactive
35 | Cc1ccc(F)cc1S(=O)(=O)NCC(C)c1ccc(NC(=O)Nc2cccc(F)c2)cc1 (stereo not drawn) | 5% | 20% | 2 | 95% (active) | inactive | inactive | inactive | inactive
36 | ON=C(c1nc2ccccc2[nH]1)c1nc2ccccc2[nH]1 | 68% (active) | 36% | 6 | 93% (active) | inactive | inactive | inactive | inactive
37 | COc1c(OC)c(OC)c2ccccc2c1CCNCCCCNCCc1c(OC)c(OC)c(OC)c2ccccc12 | 72% (active) | 100% (active) | -3 | 99% (active) | inactive | inactive | inactive | inactive
38 | CCCCSc1nc2c(c(=O)n1Cc1ccco1)C1(CCCCC1)Cc1ccccc1-2 | 78% (active) | 13% | 2 | 96% (active) | inactive | inactive | inactive | inactive
39 | COc1ccccc1CNc1ccnc(N2CC(Oc3ccc(F)cc3)C2)n1 | 95% (active) | 2% | -4 | 97% (active) | inactive | inactive | inactive | inactive
40 | COc1ccc(CCn2c(=N)c(C(=O)NCc3ccccc3)cc3c(=O)n4cccc(C)c4nc32)cc1 | 37% | 29% | -3 | 102% (active) | inactive | inactive | inactive | inactive
41 | O=C1C(C2CCC(c3ccc(Cl)cc3)CC2)=C2OCC3COC2(O3)c2ccccc21 (stereo not drawn) | 97% (active) | 7% | -2 | 98% (active) | inactive | inactive | inactive | inactive
